# In PubChem BioAssay AID504707 (The Scripps Research Institute Molecular Screening Center, 2011):
# In all, about 340,000 compounds went through this assay and about 280 (0.082%) were called active. What follows is part of a selection rich in actives, with near analogues and random picks from the rest. Unmarked numbers belong to inactive results.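 Rule for the calls: active = percent activation above the mean of all tested compounds plus 3 SD (cut at about 19% in these data); inactive = the rest.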
# Target: cAMP-dependent protein kinase type I-alpha regulatory subunit (Bos taurus) + cAMP-dependent protein kinase catalytic subunit beta (Mus musculus) (UniProt P00514+P68181)
# Experiment: activators of PKA-R1A holoenzyme, primary screen, biochemical, fluorescence polarization, Cy5-IP20, bovine R1A, mouse PKAc (AID 504707);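 note: higher means more PKAc released from R1A so a rise in polarization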
# Settings: PKA-R1A dissociation, at 11.4 µM, stronger effect = higher value, scaled: DMSO 0%, 113 µM cGMP 100%
row,Structure (SMILES),activation
1,COCCCN1C(=O)C(CC(=O)NCc2cccs2)CC(C(=O)N2CCOCC2)=C1C (stereo unspecified),-6.5%
2,O[C@H]1CN(Cc2cccs2)[C@@H](c2ccc(Cl)cc2)C[C@@H]1n1cc(C2CC2)nn1,-6.87%
3,O=C(NCC(F)(F)F)c1ccc(S(=O)(=O)NCCc2ccc3c(c2)OCCO3)cc1,-0.03%
4,CC(=NNC(N)=O)C1CC2CCC1CC2 (stereo unspecified),-3.74%
5,C#CCN(C[C@@H]1[C@@H](OC(=O)NC2CC2)[C@@H](OC(=O)NC2CC2)Cn2c(=O)ccc(=O)n21)S(=O)(=O)c1ccc(C)cc1,-6.57%
6,C[C@H]1CN([C@@H](C)CO)C(=O)CCCn2cc(nn2)CO[C@@H]1CN(C)C(=O)Nc1ccccc1,-15.3%
7,Cc1ccc(S(=O)(=O)N(CCc2ccccc2)c2ccc3c(c2)C2CC3CCN2C(=O)OCc2ccccc2)cc1 (stereo unspecified),-0.4%
8,CC(C)c1cc(C(=O)N(C)C2CCCN(Cc3ccccc3F)C2)n(C)n1 (stereo unspecified),-3.3%
9,O=C(NCc1nnnn1-c1ccc(Cl)cc1)c1ccc2c(c1)OCO2,4.42%
10,O=C(CN1CCN(S(=O)(=O)c2ccc(Cl)s2)CC1)NCc1ccc(Cl)cc1,6.31%
11,CCOc1ccc(CCNC(=O)COC(=O)c2ccc(C)c(S(=O)(=O)N3CCOCC3)c2)cc1OCC,-10.3%
12,C[C@@H]1CN([C@H](C)CO)C(=O)CCCn2cc(nn2)CO[C@H]1CN(C)S(C)(=O)=O,-6.01%
13,c1ccc(Cn2nnc3c(NCC4CC4)ncnc32)cc1,5.88%
14,COc1ccc(CN2C(=O)C(CC(=O)NCCCCc3ccccc3)CC(C(=O)N3CCOCC3)=C2C)cc1 (stereo unspecified),-0.11%
15,CCC(Oc1ccccc1C)C(=O)Nc1ccc(S(=O)(=O)Nc2cc(C)on2)cc1 (stereo unspecified),20.4% (active)
16,COc1cccc(NC(=O)Nc2ccc(F)cc2)c1,9.12%
17,CN(C)C(CNC(=O)c1cccc(S(=O)(=O)N2CCc3ccccc3C2)c1)c1ccccc1 (stereo unspecified),-0.91%
18,O=C(Nc1cccc(C(=O)O)c1)/C(=C\c1ccccc1)NC(=O)c1ccc(Br)o1,3.24%
19,CN(Cc1c(F)cccc1Cl)C(=O)COC(=O)Cn1cnc2ccccc2c1=O,0.6%
20,CCOC(=O)c1cnc(SC)nc1Sc1ccc(Cl)cc1Cl,-0.11%
21,CC(=O)N1CCc2cc(S(=O)(=O)NC3CCCCC3)ccc21,5.76%
22,COc1ccc(S(=O)(=O)N2CCC(C(=O)NCCC(=O)Nc3ccccc3OC)CC2)cc1,-8.6%

row,Structure (SMILES),activation
1,Cc1ccccc1NC(=O)Cc1nc(COC(=O)CNC(=O)c2ccc(Cl)cc2Cl)cs1,4.88%
2,CCCCN=C(N)/C(C(=O)OCC)=C(\O)c1ccc(OC)cc1,-0.11%
3,c1ccc2c(c1)nnn2-c1ccncc1,-12.8%
4,C[C@H]1CN(c2ccc(Br)cc2)C(=O)[C@@H]1CC(=O)Nc1ccc(Br)cc1,-2.37%
5,Cc1cccc(S(=O)(=O)N(C)C[C@@H]2OCc3cnnn3CCCC(=O)N([C@H](C)CO)C[C@@H]2C)c1,1.99%
6,CCOc1ccc(C(=O)Nc2ccc(S(=O)(=O)Nc3cc(C)on3)cc2)cc1,3.9%
7,CCOC(=O)c1cnn2c(SC)ncnc12,1.57%
8,CCN(C(=O)C1CCCN(c2nc(-c3ccc(OC)cc3)no2)C1)c1ccc(OC)cc1 (stereo unspecified),-6.29%
9,CCCn1c(N)c(C(=O)CSc2nnc(Cc3cccs3)n2C2CC2)c(=O)[nH]c1=O,9.54%
10,CC1=C(C(=O)Nc2cccc(C(=O)NCC(C)c3ccccc3)c2)SCCO1 (stereo unspecified),9.58%
11,CC(C)N(C(=O)CSc1nnc(NC2CC2)s1)c1ccccc1,-3.79%
12,COc1ccc(NS(=O)(=O)c2ccc(NC(=O)c3ccc(N(C)S(C)(=O)=O)cc3)cc2)cc1,9.45%
13,CCC(=O)N1CCc2cc(S(=O)(=O)CCC(=O)N3CCN(c4ccccc4F)CC3)ccc21,2.69%
14,CC1CCC2(CC1)NC(=O)N(CC(=O)NCc1ccco1)C2=O (stereo unspecified),-3.37%
15,CN(C)c1ccc(NC(=O)CSc2n[nH]c(-c3ccco3)n2)cc1,7.46%
16,CC1=C(C(=O)N2CCOCC2)CC(CC(=O)NCCN2CCOCC2)C(=O)N1CCC1=CCCCC1 (stereo unspecified),-5.53%
17,CCC(C)C1(C2CCCC2)NC(=O)NC1=O (stereo unspecified),-4.54%
18,Cc1ccc(Cc2c(-c3ccccc3)nc3ccc(Cl)cn23)cc1,-1.62%
19,O=[N+]([O-])c1ccc(C(S(=O)(=O)Cc2ccccc2)S(=O)(=O)Cc2ccccc2)cc1,4.44%
20,CCS(=O)(=O)N1Cc2ccccc2CC1C(=O)Nc1nc2ccc(F)cc2s1 (stereo unspecified),5.39%
21,CCOC(=O)c1c(NC(=S)SC)sc(C(=O)N2CCc3ccccc3C2)c1C,-7.69%
22,Cc1ccc(C(=O)OCC(=O)N2CC(C)CC(C)C2)cc1S(=O)(=O)N1CCCCC1 (stereo unspecified),2.86%

row,Structure (SMILES),activation
1,C[C@@H]1CN([C@H](C)CO)C(=O)CCCn2cc(nn2)CO[C@H]1CN(C)S(=O)(=O)c1ccc(Oc2ccccc2)nc1,-8.71%
2,COCC(=O)N(C)C[C@H]1Oc2cc(Br)ccc2S(=O)(=O)N([C@H](C)CO)C[C@H]1C,-4.65%
3,Cc1noc(C)c1S(=O)(=O)N(C)C[C@H]1OCCCC[C@@H](C)Oc2ccc(NC(=O)CCCN(C)C)cc2C(=O)N([C@H](C)CO)C[C@@H]1C,-9.82%
4,Cc1ccc([C@H]2C[C@H](O)[C@@H](n3cc(COC(=O)c4ccccc4)nn3)CN2CC2CCCCC2)cc1,-14.8%
5,C[C@@H]1CN([C@@H](C)CO)S(=O)(=O)c2ccc(-c3ccc(C(=O)N(C)C)cc3)cc2O[C@@H]1CN(C)Cc1ccccc1C(=O)O,-3.75%
6,COc1ccc(NC(=O)N(C)C[C@@H]2OCc3cn(nn3)CCCC(=O)N([C@H](C)CO)C[C@H]2C)c(OC)c1,1.93%
7,CCOC(=O)C1CCN(C(=O)c2ccc3c(=O)n4nc(Nc5ccccc5CC)sc4nc3c2)CC1,-0.99%
8,NC(CSC(c1ccccc1)(c1ccccc1)c1ccc(-c2ccccc2)cc1)C(=O)O (stereo unspecified),-6.56%
9,COc1ccc(NC(=O)COC(=O)C2COc3ccccc3O2)cc1 (stereo unspecified),11.1%
10,COc1ccccc1N1CC(C(=O)Nc2nnc(SCC(=O)NCC3CCCO3)s2)CC1=O (stereo unspecified),0.23%
11,COc1cc2ccc(C(C)=O)c(O)c2cc1OC,4.58%
12,CC(=O)Nc1ccc(C=CC(=O)c2ccc([N+](=O)[O-])cc2)cc1,4.15%
13,Cc1ccc(CCNC(=O)CN2C(=O)CSc3ccc(S(=O)(=O)N4CCOCC4)cc32)cc1,-7.23%
14,Cc1ccc(NC(=O)COC(=O)CN2CCSC2=O)cc1F,-5.13%
15,Cc1cccc(NS(=O)(=O)c2cc(Cl)ccc2Cl)n1,-4.38%
16,CCN(CC)C(=O)C1=C(C)N(Cc2ccc(C(C)(C)C)cc2)C(=O)C(CC(=O)NCc2cccc3ccccc23)C1 (stereo unspecified),-15.8%
17,O=C(CCCN1C(=O)C(c2ccccc2)Oc2cccnc21)Nc1ccccc1Br (stereo unspecified),-1.04%
18,CC(C)CC1C(=O)N(Cc2cn(CC3CCCCC3)nn2)CCS(=O)(=O)N1Cc1ccc(-c2ccc(Cl)cc2)cc1 (stereo unspecified),-4.01%
19,CCN(c1ccc(NC(=O)COC(=O)CCc2nc3ccccc3n2-c2ccccc2)cc1)C(C)C,-8.81%
20,CCCNC(=O)C1CC(=O)N(c2ccc(OCc3ccccc3)cc2)C1 (stereo unspecified),3.3%
21,C[C@H]1CN([C@@H](C)CO)C(=O)CCCn2cc(nn2)CO[C@@H]1CN(C)S(=O)(=O)c1ccc(-n2cccn2)cc1,4.21%
22,C#CCN(C[C@H]1[C@H](OC(=O)NC2CCCC2)[C@H](OC(=O)NC2CCCC2)C[C@H]2C(=O)N(c3ccccc3)C(=O)[C@@H]12)S(=O)(=O)c1ccc(C)cc1,7.98%

row,Structure (SMILES),activation
1,Cc1cccn2c(=O)c3cc(C(=O)NCCN4CCOCC4)c(=N)n(Cc4cccnc4)c3nc12,5.89%
2,COc1ccc(NC(=O)C[C@H]2C(=O)N(CCc3ccccc3)C[C@@H]2C)cc1,-0.95%
3,CC1C(=O)N(Cc2cn(CC3CCCCC3)nn2)CCS(=O)(=O)N1Cc1ccc(-c2cccc(N(C)C)c2)cc1 (stereo unspecified),-4.48%
4,CCCc1ccc(S(=O)(=O)N2CCN(C(=O)c3cc(C)on3)CC2)cc1,8.59%
5,CCN1CCN(CCNC(=O)c2ccc3c(c2)NC(=O)/C(=C\c2cccc(Cl)c2)S3)CC1,-8.75%
6,C[C@H]1CN([C@@H](C)CO)C(=O)c2cc(-c3ccccc3F)cnc2O[C@H]1CN(C)C(=O)C1CCOCC1,-7.74%
7,COc1ccc([C@H]2C[C@@H](n3cc(COC(=O)c4ccccc4)nn3)[C@H](O)CN2C(=O)c2cccs2)cc1,-9.97%
8,O=S(=O)(c1ccc(Cl)s1)N1CCC2(CC1)OCCO2,-0.53%
9,COC(=O)C[C@H]1C[C@@H]2c3cc(NC(=O)Nc4ccccc4)ccc3O[C@@H]2[C@@H](CO)O1,1.1%
10,COCCNC(=O)CSc1nc(N)c(NC(=O)c2ccco2)c(=O)[nH]1,5.93%
11,CCc1cc(C(=O)N(CC)CC(=O)Nc2c(F)cccc2F)sc1C,2.41%
12,CC1CN(C(=O)c2cccc(NS(=O)(=O)c3ccc(Br)cc3)c2)CC(C)O1 (stereo unspecified),-7.05%
13,COc1ccc(C(=O)Nc2ccc(-n3nncc3C(C)(C)C)cc2)cc1,-6.01%
14,O=C(c1ccc(N2CCCC2=O)cc1)N1CCN(c2ccc(C(F)(F)F)cc2[N+](=O)[O-])CC1,0.5%
15,Cc1ccc(S(=O)(=O)N2CCOCC2)cc1NC(=O)c1ccncc1,-4.48%
16,O=S1(=O)CCN(C2CCCCCCCCCCC2)CC1,7.32%
17,Cc1ccccc1OS(=O)(=O)c1cccc([N+](=O)[O-])c1,15.6%
18,CCN(CC)C(=O)C1=C(C)N(Cc2ccccc2)C(=O)C(CC(=O)NC(c2ccccc2)c2ccccc2)C1 (stereo unspecified),-7.55%
19,CCOC(=O)C=Cc1ccc(C(=O)OCC)[nH]1,1.4%
20,CCOC(=O)c1nc(-c2ccc3c(c2)OCO3)[nH]c1C,-2.48%
